The record followed here is PubChem BioAssay (Tox21).

Each structure is given as a SMILES string. “And” between values parts separate entries of the source, which are not always exact repeats. Equal entries are not always repeated. Records with an inconclusive call do not appear. Where a call stands in place of a potency, no number is given. Some structures have more than one record in an assay (separate samples or runs), and their calls can disagree. The source made the active and inactive calls. Calls come from the whole dose curve; as a rule, active = well fitted cell-killing curve with a large enough effect in the repeat runs; inconclusive = weak or mixed curves, or effect the other way; inactive = flat fitted curve, though single readings scatter.
Potency is the fitted concentration of half-maximal effect.

The nature of the assay: qHTS assay to identify small molecule agonists of the sonic hedgehog signaling (Shh) pathway - cell viability counter screen (AID 1259366). Note: nearly all actives have a fitted effect of over 50% in size. The settings on record: NIH/3T3 Gli1-Luc viability, CellTiter-Fluor, 24 h; series mostly up to 92.4 µM. From the text:
National Center for Advancing Translational Sciences [NCATS]
NIH Chemical Genomics Center [NCGC]
U.S. Environmental Protection Agency [EPA]
National Institutes of Environmental Health Sciences [NIEHS]
National Toxicology Program [NTP]
U.S. Food and Drug Administration [FDA]
The sonic hedgehog (Shh) pathway is essential for normal embryonic development. Dysregulation of the Shh pathway can cause severe developmental defects in organs. Therefore chemicals that interfere with the pathway are potential developmental toxicants. A cell line designated 3T3Gli1-Luc (DMB/OARSA/CFSAN/FDA, Laurel, MD), a NIH/3T3 derived clone containing stably integrated Gli1-Luc reporter is used to detect chemical interference of the Shh pathway, by changes in the expression of the firefly Luc gene under the control of the Gli1 transcriptional response element. This cell line was used to screen Tox21 libraries for identifying and prioritizing the potential developmental toxicants that interfere Shh pathway. The cytotoxicity of the compounds was tested in parallel by measuring the cell viability using CellTiter-Fluor assay system (Promega, Madison, WI) in the same wells.
Tox21 Assay Protocol Summary:
3T3 Gli1-Luc cells were dispensed at 2,000 per well in 5uL of culture medium into white solid bottom 1536-well plates (Greiner Bio-One, Monroe, NC) using a Multidrop Combi (Thermo Scientific, Waltham, MA) dispenser. The assay plates were incubated at 37 C and 5% CO2 for 4hr, and then 23nL of compounds dissolved in DMSO and positive control were transferred using a Pintool station (Wako, San Diego, CA). The assay plates were incubated at 37C and 5% CO2 for 24hr. For viability read, after 23hr of compound treatment, 1uL of CellTiter-Fluor reagent (Promega Corporation, Madison, WI) was added to each well of the assay plates using Flying Reagent Dispenser (FRD, Aurora Discovery, San Diego, CA) and incubated the assay plates at 37C for 1hr. The fluorescence signal was quantified using a ViewLux plate reader (Perkin Elmer, Shelton, CT).
Background: In qHTS, concentration-response curves come from the screen itself.
For the molecule `CN(C)C(=N)N=C(N)N`, the Potency entry was “inactive”.
For `CN(C)CCN(Cc1cccs1)c1ccccn1`, the Potency entry is “inactive”.
Still for that read-out and setting: in the case of `OC[C@H]1O[C@@H]2O[C@H]3[C@H](O)[C@@H](O)[C@@H](O[C@H]4[C@H](O)[C@@H](O)[C@@H](O[C@H]5[C@H](O)[C@@H](O)[C@@H](O[C@H]6[C@H](O)[C@@H](O)[C@@H](O[C@H]7[C@H](O)[C@@H](O)[C@@H](O[C@H]8[C@H](O)[C@@H](O)[C@@H](O[C@H]1[C@H](O)[C@H]2O)O[C@@H]8CO)O[C@@H]7CO)O[C@@H]6CO)O[C@@H]5CO)O[C@@H]4CO)O[C@@H]3CO` it was “inactive”; in that of `O=Cc1ccccc1O`, “inactive”.
As for `Cc1cccc(N(C)C(=S)Oc2ccc3ccccc3c2)c1`, the Potency result is “inactive”.
As to `O=C(c1ccccc1)c1ccccc1O`, the Potency result is “inactive”.
Take `CC(=O)c1ccccn1`: the Potency result was “inactive”.
Turning to `CC(=O)CC/C=C(\C)CCC=C(C)C`, the Potency entry is “inactive”.
On the same count and under the same terms, in the case of `CC(=O)C1(C)CC2=C(CCCC2(C)C)CC1C` (stereo not given) it was “inactive”; in that of `OCCO`, “inactive”.
The same measure, in the same setting: in the case of `C=C(C)C(=O)OCCOC(=O)C(=C)C` it was “inactive”; in that of `OC(CCl)CCl`, “inactive”; in that of `O=C1c2cccc(O)c2C(=O)c2c(O)cccc21`, “inactive”.
As to `O=C(Nc1ccc([N+](=O)[O-])cc1Cl)c1cc(Cl)ccc1O`, the viability change, negative = cytotoxic was -20.9% [at 19 µM] (inactive) and the Potency was 68.6 µM (active).
As to `Nc1ccc(S(=O)(=O)Nc2cnc3ccccc3n2)cc1`, the Potency result is “inactive”.
The same measure, in the same setting: in the case of `CCC(C)CO` (stereo not given) it was “inactive”; in that of `c1ccc2cc(Nc3ccc(Nc4ccc5ccccc5c4)cc3)ccc2c1`, “inactive”.
Consider `CC(C)OC(=O)C(C)(C)Oc1ccc(C(=O)c2ccc(Cl)cc2)cc1`, for which the Potency result is “inactive”.
In the case of `C=CC(C)(CCC=C(C)C)OC(C)=O` (stereo not given), the Potency result is “inactive”.
Still for that read-out and setting: in the case of `c1ccc(Nc2ccccc2)cc1` it was “inactive”; in that of `Cc1ccc(C(=O)c2cc(O)c(O)c([N+](=O)[O-])c2)cc1`, “inactive”.
As for `C#C[C@]1(O)CC[C@H]2[C@@H]3CCC4=Cc5oncc5C[C@]4(C)[C@H]3CC[C@@]21C`, the Potency result is “inactive”.
Same read-out and setting: in the case of `C#C[C@]1(O)CC[C@H]2[C@@H]3CCc4cc(OC)ccc4[C@H]3CC[C@@]21C` it was “inactive”; in that of `Cc1cccc(C(=O)O)c1`, 13.5 µM (active) and inactive; in that of `c1ccc2c(c1)Oc1ccccc1S2`, “inactive”.
Consider `O=C1OC2(c3cc(Br)c(O)c(Br)c3Oc3c2cc(Br)c(O)c3Br)c2c(Cl)c(Cl)c(Cl)c(Cl)c21`, for which the Potency was 9.7 µM (active) and 16.6 µM (active).
On the same count and under the same terms, in the case of `CCCCCCCCCCCO` it was “inactive”; in that of `c1ccc2c(c1)c1cccc3ccc4cccc2c4c31`, “inactive”; in that of `Nc1ncn([C@@H]2O[C@H](CO)[C@@H](O)[C@H]2O)c(=O)n1`, “inactive”.
For the molecule `CC(C)Oc1ccc2c(=O)c(-c3ccccc3)coc2c1`, the Potency result is “inactive”.
Take `O=S(=O)(O)c1ccc(O)cc1`: the Potency result is “inactive”.
Same read-out and setting: for `CCOC(=O)C(C#N)=C(c1ccccc1)c1ccccc1` the value was “inactive”; for `CC(C)=CCC/C(C)=C\CO`, “inactive”; for `CC(C)OB(OC(C)C)OC(C)C`, “inactive”.
For `CC1=CCC(C(C)(C)O)CC1` (stereo not given), the Potency result is “inactive”.
Still for that read-out and setting: for `C[C@]12CC[C@H]3[C@@H](CCC4=CC(=O)CC[C@@]43C)[C@@H]1CC[C@@H]2C(=O)CO` the value was “inactive”; for `CCCCC(CC)COCC1CO1` (stereo not given), “inactive”.
Turning to `CN(C)CCC=C1c2ccccc2CCc2ccccc21`, the Potency is 68.6 µM (active) and inactive.
Consider `COC(=O)Nc1nc2ccc(S(=O)c3ccccc3)cc2[nH]1` (stereo not given), for which the Potency result was “inactive”.
